PubChem BioAssay AID1159580 (chemical genetic matrix, 2015)
Where “and” joins values, the source holds several entries; their conditions need not be identical. Identical values can stand only once. Screen size: about 5,500 compounds; about 2,000 (36%) were called active. Not shown: some 18% with an inconclusive outcome. Rule as the data show it: active = normalized growth mostly below about 0.91 (no sharp cut-off); inconclusive = no clear call, values can overlap the other calls; inactive = mostly above about 0.92. This is one part of the list.

Experiment: chemical genetic growth profiling, strain panel (AID 1159580);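 also: tested at 20 µM; growth read once vehicle control cultures reached saturation at 30 °C; 1 = growth at the plate median or of vehicle wells; lower values mean less growth of the strain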
Conditions: S. cerevisiae deletion strains, growth OD

Measured: normalized growth

CC1CCC2(OC1)OC1CC3C4CCC5C[C@@H](O)CCC5(C)C4=CCC3(C)C1[C@@H]2C (stereo partly drawn)
inactive: locus YAL021C, strain ccr4, active compounds read low 1 | locus YAL026C, strain drs2, active compounds read low 0.999 | locus YAL030W, strain snc1, active compounds read low 1.02 | locus YBL061C, strain skt5, active compounds read low 1.01 | locus YBR009C, strain hhf1, active compounds read low 1.01 | locus YBR021W, strain FUR4, active compounds read low 1.13 | locus YBR023C, strain chs3, active compounds read low 1.01 | locus YBR171W, strain sec66, active compounds read low 0.995 | locus YBR229C, strain ROT2, active compounds read low 0.991 | locus YBR231C, strain swc5, active compounds read low 0.997 | locus YBR279W, strain paf1, active compounds read low 1 | locus YCL011C, strain gbp2, active compounds read low 0.991 | locus YCL016C, strain dcc1, active compounds read low 1 | locus YCL029C, strain bik1, active compounds read low 0.972 | locus YCL069W, strain vba3, active compounds read low 0.994 | locus YCR088W, strain abp1, active compounds read low 1.01 | locus YDL005C, strain med2, active compounds read low 1.02 | locus YDL035C, strain GPR1, active compounds read low 1.01 | locus YDL040C, strain nat1, active compounds read low 0.994 | locus YDL074C, strain BRE1, active compounds read low 1.01 | locus YDL101C, strain DUN1, active compounds read low 0.985 | locus YDL185W, strain tfp1, active compounds read low 0.948 | locus YDL192W, strain arf1, active compounds read low 0.985 | locus YDR001C, strain nth1, active compounds read low 0.997 | locus YDR069C, strain doa4, active compounds read low 1.01 | locus YDR101C, strain arx1, active compounds read low 1.01 | locus YDR137W, strain rgp1, active compounds read low 1.04 | locus YDR159W, strain sac3, active compounds read low 1.01 | locus YDR162C, strain NBP2, active compounds read low 1.01 | locus YDR195W, strain ref2 0.931 | locus YDR297W, strain sur2, active compounds read low 0.998 | locus YDR318W, strain mcm21, active compounds read low 0.979 | locus YDR334W, strain swr1, active compounds read low 1.01 | locus YDR335W, strain msn5, active compounds read low 1 | locus YDR388W, active compounds read low 0.966 | locus YDR392W, strain spt3, active compounds read low 0.994 | locus YDR502C, strain sam2, active compounds read low 0.974 | locus YEL003W, strain gim4, active compounds read low 1 | locus YEL037C, strain rad23, active compounds read low 1 | locus YEL061C, strain CIN8 (second series), active compounds read low 0.993 | locus YEL061C, strain CIN8, active compounds read low 0.996 | locus YER015W, strain faa2, active compounds read low 1 | locus YER016W, strain bim1, active compounds read low 1 | locus YER110C, active compounds read low 0.959 | locus YER111C, strain swi4, active compounds read low 0.994 | locus YER155C, strain BEM2 (second series), active compounds read low 0.994 | locus YER155C, strain BEM2, active compounds read low 1.01 | locus YER167W, strain BCK2, active compounds read low 1.01 | locus YFR010W, strain ubp6, active compounds read low 1 | locus YGL078C, strain dbp3, active compounds read low 0.948 | locus YGL086W, strain mad1, active compounds read low 0.998 | locus YGL167C, strain pmr1, active compounds read low 1.01 | locus YGL173C, strain kem1, active compounds read low 1.01 | locus YGL227W, strain vid30, active compounds read low 0.986 | locus YGL240W, strain doc1, active compounds read low 1.01 | locus YGL248W, strain PDE1, active compounds read low 0.999 | locus YGL253W, strain hxk2, active compounds read low 0.99 | locus YGR135W, strain pre9, active compounds read low 0.958 | locus YGR252W, strain gcn5, active compounds read low 1.01 | locus YHR013C, strain ard1, active compounds read low 0.998 | locus YHR027C, strain rpn1, active compounds read low 0.989 | locus YHR030C, strain SLT2, active compounds read low 0.972 and 1.02 | locus YHR079C, strain IRE1 (second series), active compounds read low 0.983 | locus YHR079C, strain IRE1, active compounds read low 1.01 | locus YHR094C, strain hxt1, active compounds read low 0.973 | locus YHR129C, strain ARP1, active compounds read low 0.998 | locus YHR142W, strain chs7, active compounds read low 0.995 | locus YHR200W, strain rpn10, active compounds read low 0.986 | locus YIL066C, strain RNR3, active compounds read low 1 | locus YIL073C, strain SPO22, active compounds read low 0.937 | locus YIL125W, strain kgd1, active compounds read low 0.982 | locus YIR030C, strain dcg1, active compounds read low 0.991 | locus YJL092W, strain hpr5, active compounds read low 0.993 | locus YJL095W, strain BCK1 (second series), active compounds read low 1.02 | locus YJL095W, strain BCK1, active compounds read low 0.982 and 1.02 | locus YJL115W, strain asf1, active compounds read low 0.986 | locus YJL129C, strain trk1, active compounds read low 1.01 | locus YJL134W, strain LCB3, active compounds read low 0.987 | locus YJL154C, strain vps35, active compounds read low 1 | locus YJL164C, strain tpk1, active compounds read low 1.01 | locus YJL166W, strain qcr8, active compounds read low 1 | locus YJL168C, strain set2, active compounds read low 0.984 | locus YJL187C, strain SWE1 (second series), active compounds read low 0.986 | locus YJL187C, strain SWE1, active compounds read low 1.01 | locus YJR043C, strain POL32, active compounds read low 1.02 | locus YJR066W, strain TOR1, active compounds read low 0.945 | locus YKL009W, strain mrt4, active compounds read low 0.988 | locus YKL068W, active compounds read low 0.97 | locus YKL085W, strain MDH1 (second series), active compounds read low 0.978 | locus YKL085W, strain MDH1, active compounds read low 0.978 | locus YKL160W, strain elf1, active compounds read low 0.992 | locus YKL190W, strain CNB1, active compounds read low 0.992 | locus YKR001C, strain vps1, active compounds read low 0.983 | locus YKR026C, strain gcn3, active compounds read low 1 | locus YKR091W, strain srl3, active compounds read low 1.01 | locus YLL001W, strain dnm1, active compounds read low 1.01 | locus YLL026W, active compounds read low 0.992 | locus YLL041C, strain sdh2, active compounds read low 0.992 | locus YLR027C, strain aat2, active compounds read low 0.985 | locus YLR039C, strain RIC1, active compounds read low 1.01 | locus YLR058C, strain SHM2, active compounds read low 0.973 | locus YLR102C, strain apc9, active compounds read low 0.974 | locus YLR113W, strain HOG1, active compounds read low 0.992 | locus YLR221C, strain rsa3, active compounds read low 1 | locus YLR258W, strain gsy2, active compounds read low 0.994 | locus YLR262C, strain YPT6 (second series), active compounds read low 1.1 | locus YLR262C, strain YPT6, active compounds read low 1.04 | locus YLR268W, strain sec22, active compounds read low 0.999 | locus YLR320W, strain mms22, active compounds read low 1 | locus YLR330W, strain CHS5, active compounds read low 0.993 | locus YLR342W, strain FKS1 (second series), active compounds read low 1.05 | locus YLR342W, strain FKS1, active compounds read low 1.05 | locus YLR357W, strain rsc2, active compounds read low 1 | locus YLR370C, strain arc18, active compounds read low 1.02 | locus YLR371W, strain rom2, active compounds read low 0.978 | locus YLR384C, strain iki3, active compounds read low 1.01 | locus YLR418C, strain cdc73, active compounds read low 0.977 | locus YML016C, strain PPZ1, active compounds read low 1.01 | locus YML032C, strain rad52, active compounds read low 0.964 | locus YML120C, strain ndi1, active compounds read low 0.99 | locus YML124C, strain tub3, active compounds read low 0.98 | locus YMR058W, strain fet3, active compounds read low 0.983 | locus YMR078C, strain ctf18, active compounds read low 0.98 | locus YMR125W, strain sto1, active compounds read low 0.995 | locus YMR129W, active compounds read low 0.997 | locus YMR205C, strain PFK2, active compounds read low 0.997 | locus YMR223W, strain ubp8, active compounds read low 0.994 | locus YMR231W, strain pep5, active compounds read low 0.998 | locus YMR263W, strain SAP30, active compounds read low 0.982 | locus YMR307W, strain GAS1, active compounds read low 1.27 | locus YNL067W, strain RPL9B, active compounds read low 0.974 | locus YNL071W, strain lat1, active compounds read low 1.02 | locus YNL183C, strain NPR1, active compounds read low 0.963 | locus YNL209W, strain ssb2, active compounds read low 1 | locus YNL233W, strain BNI4, active compounds read low 0.99 | locus YNL248C, strain rpa49, active compounds read low 1.01 | locus YNL250W, strain rad50, active compounds read low 0.959 | locus YNL271C, strain bni1, active compounds read low 0.983 | locus YNL298W, strain CLA4, active compounds read low 0.98 | locus YNL307C, strain MCK1, active compounds read low 0.982 | locus YNL322C, strain KRE1 (second series), active compounds read low 0.986 | locus YNL322C, strain KRE1, active compounds read low 1 | locus YNR049C, strain mso1, active compounds read low 1.01 | locus YNR052C, strain pop2, active compounds read low 0.981 | locus YOL012C, strain htz1 0.809 | locus YOL147C, strain pex11, active compounds read low 0.98 | locus YOR001W, strain rrp6, active compounds read low 1.01 | locus YOR061W, strain CKA2, active compounds read low 1 | locus YOR069W, strain VPS5, active compounds read low 0.981 | locus YOR070C, strain gyp1, active compounds read low 1.01 | locus YOR080W, strain dia2, active compounds read low 1.01 | locus YOR083W, strain WHI5, active compounds read low 1 | locus YOR106W, strain vam3, active compounds read low 1.02 | locus YOR136W, strain idh2, active compounds read low 0.983 | locus YOR144C, strain elg1, active compounds read low 0.979 | locus YOR184W, strain ser1, active compounds read low 0.996 | locus YOR231W, strain MKK1, active compounds read low 1 | locus YOR265W, strain rbl2, active compounds read low 0.999 | locus YOR270C, strain vph1, active compounds read low 1.04 | locus YOR290C, strain snf2, active compounds read low 1 | locus YOR316C, strain cot1, active compounds read low 0.959 | locus YPL051W, strain arl3, active compounds read low 0.997 | locus YPL055C, strain LGE1, active compounds read low 1.02 | locus YPL078C, strain atp4, active compounds read low 0.991 | locus YPL106C, strain sse1, active compounds read low 0.995 | locus YPL240C, strain hsp82, active compounds read low 1.01 | locus YPL241C, strain CIN2, active compounds read low 0.989 | locus YPL256C, strain CLN2, active compounds read low 0.983 | locus YPR119W, strain clb2, active compounds read low 0.985 | locus YPR141C, strain kar3, active compounds read low 0.962 | locus YPR163C, strain tif3, active compounds read low 0.954 | locus YPR167C, strain met16, active compounds read low 0.989 | strain wtn01, active compounds read low 0.986
